The full data set covers some 7,900 targets. This sample favours those with a hit. About 0.6% of all pairs of compound and target were hits. Unmarked numbers belong to inactive results.
Columns and labels:
Experiment in all cases: log2 fold change, soluble protein after heating vs DMSO (PISA); higher = thermal stabilisation; K562 cells, 10 uM, 30 min; active = over 0.2 and 3.5 SD of the protein, either way, in both replicates (recomputed)
YWHAB = YWHAB (UniProt P31946)
Method in brief: (§1)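 Soluble protein was defined as the supernatant after 21,000xg for 90 min. It came from K562 cells at 2×10^6 cells/mL given 10 μM compound for 30 min, heated in aliquots for 3 min across 48°C-58°C, pooled, and extracted in PBS with 0.5% NP-40 at 4°C, and was quantified by TMTpro 16plex LC-MS/MS with equalised channel sums. Thermal stability against control samples, from duplicates, is reported as log2 fold change.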

YWHAQ = YWHAQ (UniProt P27348)
Chain of YWHAQ (P27348 whole entry, looked up): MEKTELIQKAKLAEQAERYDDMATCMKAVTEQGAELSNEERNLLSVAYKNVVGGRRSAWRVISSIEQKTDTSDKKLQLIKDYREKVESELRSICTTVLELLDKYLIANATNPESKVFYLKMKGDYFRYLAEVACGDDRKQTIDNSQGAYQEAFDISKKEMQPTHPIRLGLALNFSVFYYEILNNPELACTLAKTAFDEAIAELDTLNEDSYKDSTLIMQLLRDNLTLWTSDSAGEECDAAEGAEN
Method in brief: as §1

YWHAZ [1] = biological target: YWHAZ (UniProt E7ESK7)
Method in brief: as §1

YWHAZ [2] = biological target: YWHAZ (UniProt P63104)
Chain of YWHAZ (UniProt P63104) (P63104 whole entry, looked up): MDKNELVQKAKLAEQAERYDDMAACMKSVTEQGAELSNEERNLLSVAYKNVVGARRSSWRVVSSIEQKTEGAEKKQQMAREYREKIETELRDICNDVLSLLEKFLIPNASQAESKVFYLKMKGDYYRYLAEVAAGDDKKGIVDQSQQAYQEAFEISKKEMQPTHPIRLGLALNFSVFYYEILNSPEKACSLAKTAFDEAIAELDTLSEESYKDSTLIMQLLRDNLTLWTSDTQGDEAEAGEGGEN
Method in brief: as §1

YY1 = YY1 (UniProt P25490)
Method in brief: as §1

ZADH2 = ZADH2 (UniProt Q8N4Q0)
Chain of ZADH2 (Q8N4Q0 whole entry, looked up): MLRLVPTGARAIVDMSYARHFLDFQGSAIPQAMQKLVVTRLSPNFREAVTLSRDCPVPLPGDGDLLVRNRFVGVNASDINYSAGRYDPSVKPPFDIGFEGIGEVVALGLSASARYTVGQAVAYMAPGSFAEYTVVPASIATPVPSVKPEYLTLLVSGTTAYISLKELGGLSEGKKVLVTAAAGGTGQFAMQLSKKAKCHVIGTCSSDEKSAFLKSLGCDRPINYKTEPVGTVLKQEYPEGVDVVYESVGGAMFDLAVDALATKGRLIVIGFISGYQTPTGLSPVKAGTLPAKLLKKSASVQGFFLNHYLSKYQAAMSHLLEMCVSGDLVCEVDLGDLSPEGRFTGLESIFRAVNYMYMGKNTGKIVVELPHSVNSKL
Method in brief: as §1

ZBTB21 = ZBTB21 (UniProt Q9ULJ3)
Method in brief: as §1

ZBTB43 = ZBTB43 (UniProt O43298)
Method in brief: as §1

ZC3H18 = ZC3H18 (UniProt Q86VM9)
Chain of ZC3H18 (Q86VM9 whole entry, looked up): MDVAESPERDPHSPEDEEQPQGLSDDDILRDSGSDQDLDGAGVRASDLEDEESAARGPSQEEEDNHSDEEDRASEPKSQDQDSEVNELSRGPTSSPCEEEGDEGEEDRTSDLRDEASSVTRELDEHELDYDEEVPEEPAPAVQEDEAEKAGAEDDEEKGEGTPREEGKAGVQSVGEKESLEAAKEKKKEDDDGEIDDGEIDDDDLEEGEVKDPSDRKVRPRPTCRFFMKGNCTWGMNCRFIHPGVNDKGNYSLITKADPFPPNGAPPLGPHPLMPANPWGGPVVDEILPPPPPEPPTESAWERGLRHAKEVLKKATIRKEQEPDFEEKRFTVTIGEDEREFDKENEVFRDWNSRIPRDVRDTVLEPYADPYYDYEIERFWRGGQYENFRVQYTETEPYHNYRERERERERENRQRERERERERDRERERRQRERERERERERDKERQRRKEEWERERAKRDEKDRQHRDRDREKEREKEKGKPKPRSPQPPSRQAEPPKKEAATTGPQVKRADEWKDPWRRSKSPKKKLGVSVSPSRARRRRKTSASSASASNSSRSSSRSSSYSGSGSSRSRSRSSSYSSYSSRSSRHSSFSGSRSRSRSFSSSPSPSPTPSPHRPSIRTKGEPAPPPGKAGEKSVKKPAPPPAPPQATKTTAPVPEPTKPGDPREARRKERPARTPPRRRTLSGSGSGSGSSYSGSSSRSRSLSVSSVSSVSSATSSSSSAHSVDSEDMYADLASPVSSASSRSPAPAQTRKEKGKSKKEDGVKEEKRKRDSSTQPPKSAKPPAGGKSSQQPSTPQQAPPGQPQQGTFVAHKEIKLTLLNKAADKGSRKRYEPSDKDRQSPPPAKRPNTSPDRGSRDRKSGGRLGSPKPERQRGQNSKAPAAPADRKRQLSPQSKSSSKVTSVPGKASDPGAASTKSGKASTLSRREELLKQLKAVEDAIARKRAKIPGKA
Method in brief: as §1

ZC3H8 = ZC3H8 (UniProt Q8N5P1)
Method in brief: as §1

ZC3HC1 = ZC3HC1 (UniProt Q86WB0)
Chain of ZC3HC1 (Q86WB0 whole entry, looked up): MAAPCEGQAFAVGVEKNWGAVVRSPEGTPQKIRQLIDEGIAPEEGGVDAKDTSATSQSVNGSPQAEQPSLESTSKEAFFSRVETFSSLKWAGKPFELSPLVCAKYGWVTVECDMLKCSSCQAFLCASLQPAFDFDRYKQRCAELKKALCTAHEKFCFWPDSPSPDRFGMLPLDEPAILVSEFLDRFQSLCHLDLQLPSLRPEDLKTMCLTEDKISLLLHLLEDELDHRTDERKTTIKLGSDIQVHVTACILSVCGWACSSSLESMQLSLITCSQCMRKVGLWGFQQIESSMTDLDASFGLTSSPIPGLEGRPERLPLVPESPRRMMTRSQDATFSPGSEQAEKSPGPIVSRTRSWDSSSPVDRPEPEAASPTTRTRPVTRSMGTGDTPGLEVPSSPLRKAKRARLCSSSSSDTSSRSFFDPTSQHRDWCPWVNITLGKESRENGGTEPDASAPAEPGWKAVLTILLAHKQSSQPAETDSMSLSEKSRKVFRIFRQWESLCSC
Method in brief: as §1

ZDHHC17 = ZDHHC17 (UniProt Q8IUH5)
Chain of ZDHHC17 (Q8IUH5 whole entry, looked up): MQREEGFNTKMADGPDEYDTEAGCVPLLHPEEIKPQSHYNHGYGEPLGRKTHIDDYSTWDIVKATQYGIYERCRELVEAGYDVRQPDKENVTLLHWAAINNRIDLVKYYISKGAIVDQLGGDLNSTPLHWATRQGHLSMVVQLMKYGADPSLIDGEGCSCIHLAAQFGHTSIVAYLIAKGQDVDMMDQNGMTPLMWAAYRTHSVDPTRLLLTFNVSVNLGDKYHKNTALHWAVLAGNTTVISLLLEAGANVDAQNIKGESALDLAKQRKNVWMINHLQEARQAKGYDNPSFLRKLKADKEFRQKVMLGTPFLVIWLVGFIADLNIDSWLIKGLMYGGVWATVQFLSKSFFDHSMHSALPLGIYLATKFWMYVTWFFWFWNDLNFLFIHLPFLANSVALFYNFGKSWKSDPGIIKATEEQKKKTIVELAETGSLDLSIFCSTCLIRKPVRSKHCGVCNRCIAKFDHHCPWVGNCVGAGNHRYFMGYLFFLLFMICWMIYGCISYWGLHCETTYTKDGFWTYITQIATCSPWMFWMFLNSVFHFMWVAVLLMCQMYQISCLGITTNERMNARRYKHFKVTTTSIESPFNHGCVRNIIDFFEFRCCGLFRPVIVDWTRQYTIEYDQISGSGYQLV
Method in brief: as §1

ZDHHC20 = ZDHHC20 (UniProt Q5W0Z9)
Chain of ZDHHC20 (Q5W0Z9 whole entry, looked up): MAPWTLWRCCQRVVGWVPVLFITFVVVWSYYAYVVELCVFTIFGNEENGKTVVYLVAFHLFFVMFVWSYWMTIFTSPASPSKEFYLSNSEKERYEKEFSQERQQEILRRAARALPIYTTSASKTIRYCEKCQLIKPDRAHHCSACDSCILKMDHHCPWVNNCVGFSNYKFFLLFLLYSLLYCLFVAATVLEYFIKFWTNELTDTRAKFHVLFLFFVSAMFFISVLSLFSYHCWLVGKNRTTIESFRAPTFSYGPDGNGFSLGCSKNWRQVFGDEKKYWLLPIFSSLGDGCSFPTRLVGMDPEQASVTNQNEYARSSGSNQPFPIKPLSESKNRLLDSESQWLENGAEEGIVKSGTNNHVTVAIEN
Method in brief: as §1

ZDHHC5 = ZDHHC5 (UniProt Q9C0B5)
Chain of ZDHHC5 (Q9C0B5 whole entry, looked up): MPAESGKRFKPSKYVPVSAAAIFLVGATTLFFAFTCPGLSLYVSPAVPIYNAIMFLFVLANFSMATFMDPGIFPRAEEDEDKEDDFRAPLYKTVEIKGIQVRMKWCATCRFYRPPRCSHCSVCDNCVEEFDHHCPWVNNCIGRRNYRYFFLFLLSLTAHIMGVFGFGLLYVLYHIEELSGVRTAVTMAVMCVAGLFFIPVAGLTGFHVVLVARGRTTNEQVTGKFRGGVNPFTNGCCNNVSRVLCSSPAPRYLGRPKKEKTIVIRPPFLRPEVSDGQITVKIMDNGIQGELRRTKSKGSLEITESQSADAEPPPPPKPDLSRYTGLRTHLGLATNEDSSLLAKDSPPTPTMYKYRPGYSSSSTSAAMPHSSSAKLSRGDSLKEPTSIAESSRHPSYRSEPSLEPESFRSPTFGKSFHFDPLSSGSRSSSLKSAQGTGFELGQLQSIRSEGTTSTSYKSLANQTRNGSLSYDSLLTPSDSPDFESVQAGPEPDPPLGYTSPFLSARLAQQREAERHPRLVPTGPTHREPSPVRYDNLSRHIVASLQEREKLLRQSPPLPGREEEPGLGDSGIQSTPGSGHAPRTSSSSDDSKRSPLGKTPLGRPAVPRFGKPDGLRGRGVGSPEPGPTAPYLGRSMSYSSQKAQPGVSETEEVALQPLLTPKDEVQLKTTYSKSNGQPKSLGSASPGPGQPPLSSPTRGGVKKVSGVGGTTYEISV
Method in brief: as §1

ZDHHC7 isoform 2 = ZDHHC7 isoform 2 (UniProt Q9NXF8)
Method in brief: as §1

ZDHHC8 isoform 3 = ZDHHC8 isoform 3 (UniProt Q9ULC8)
Method in brief: as §1

ZCCHC9 = ZCCHC9 (UniProt Q8N567)
Chain of ZCCHC9 (Q8N567 whole entry, looked up): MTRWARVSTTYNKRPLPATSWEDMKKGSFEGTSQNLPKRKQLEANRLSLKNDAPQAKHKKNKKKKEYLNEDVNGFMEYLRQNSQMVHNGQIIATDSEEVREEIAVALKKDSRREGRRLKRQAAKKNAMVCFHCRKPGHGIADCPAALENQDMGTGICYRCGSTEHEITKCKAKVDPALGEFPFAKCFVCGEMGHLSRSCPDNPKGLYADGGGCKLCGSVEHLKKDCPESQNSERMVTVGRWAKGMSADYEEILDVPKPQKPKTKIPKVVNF
Method in brief: as §1

ZDHHC6 = ZDHHC6 (UniProt Q9H6R6)
Chain of ZDHHC6 (Q9H6R6 whole entry, looked up): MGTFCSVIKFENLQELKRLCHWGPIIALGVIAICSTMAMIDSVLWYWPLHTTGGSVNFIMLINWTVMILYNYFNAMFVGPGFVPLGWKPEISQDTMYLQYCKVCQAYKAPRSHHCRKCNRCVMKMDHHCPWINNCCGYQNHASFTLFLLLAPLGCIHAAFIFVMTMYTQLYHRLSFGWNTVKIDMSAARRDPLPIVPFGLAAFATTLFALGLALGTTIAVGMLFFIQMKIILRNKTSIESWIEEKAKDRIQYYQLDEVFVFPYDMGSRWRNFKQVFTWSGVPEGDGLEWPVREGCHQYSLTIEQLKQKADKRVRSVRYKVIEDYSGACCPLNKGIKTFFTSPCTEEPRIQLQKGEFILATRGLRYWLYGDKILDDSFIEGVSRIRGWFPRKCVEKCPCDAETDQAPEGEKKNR
Method in brief: as §1

Chain of YWHAB (P31946 whole entry, looked up): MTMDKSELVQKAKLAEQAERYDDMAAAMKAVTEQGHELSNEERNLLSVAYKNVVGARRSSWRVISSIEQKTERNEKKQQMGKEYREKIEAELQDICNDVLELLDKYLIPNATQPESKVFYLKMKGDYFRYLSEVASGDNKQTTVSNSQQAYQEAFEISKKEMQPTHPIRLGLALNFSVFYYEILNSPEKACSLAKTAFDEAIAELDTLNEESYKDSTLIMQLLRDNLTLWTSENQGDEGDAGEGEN

SMILES	log2 fold change (YWHAB)	log2 fold change (YWHAQ)	log2 fold change (YWHAZ [1])	log2 fold change (YWHAZ [2])	log2 fold change (YY1)	log2 fold change (ZADH2)	log2 fold change (ZBTB21)	log2 fold change (ZBTB43)	log2 fold change (ZC3H18)	log2 fold change (ZC3H8)	log2 fold change (ZC3HC1)	log2 fold change (ZDHHC17)	log2 fold change (ZDHHC20)	log2 fold change (ZDHHC5)	log2 fold change (ZDHHC7 isoform 2)	log2 fold change (ZDHHC8 isoform 3)	log2 fold change (ZCCHC9)	log2 fold change (ZDHHC6)
Cc1nc(Nc2ncc(C(=O)Nc3c(C)cccc3Cl)s2)cc(N2CCN(CCO)CC2)n1 [dasatinib]	0.006	-0.149	-0.094	-0.044	-0.001	0.035	-0.005	-0.034	0.038	0.123	-0.214	-0.002	-0.163	0.019	-0.063	-0.112		
C[C@H](Nc1ncnc2nc[nH]c12)c1cc2cccc(Cl)c2c(=O)n1-c1ccccc1 [duvelisib]	0.056	-0.144	0.171	-0.084	-0.007	0.033	0.081	0.027	0.019	-0.126	-0.002	0.036	0.04	-0.044	0.082	-0.038		
CC(C)(C)Cn1c(N)nc2ccc(-c3[nH]c(C(C)(C)C)nc3-c3ccc(F)cc3)nc21 [ralimetinib]	-0.063	0.237	-0.031	0.145	0.002	0.169	0.121	0.012	0.03	0.047	0.035	-0.099	-0.187	-0.001	-0.033		0.017	
C[C@@H](Oc1cc(-c2cnn(C3CCNCC3)c2)cnc1N)c1c(Cl)ccc(F)c1Cl [crizotinib]	0.017	0.026	0.081	0.008	-0.021	0.127	-0.1	-0.077	-0.042	0.089	-0.109	-0.064	0.017	0.075	-0.131	-0.187	0.032	
CC(C)N(C[C@H]1O[C@@H](n2cnc3c(N)ncnc32)[C@H](O)[C@@H]1O)[C@H]1C[C@@H](CCc2nc3cc(C(C)(C)C)ccc3[nH]2)C1 [pinometostat]	-0.031	-0.067	-0.035	-0.026	0.02	0	0.209	-0.05	0.053	0.017	-0.005	0.053	0.025	-0.02	-0.024	0.026	0.187	
CC[C@@H]1C(=O)N(C)c2cnc(Nc3ccc(C(=O)N[C@H]4CC[C@H](N5CCN(CC6CC6)CC5)CC4)cc3OC)nc2N1C(C)C [volasertib]	0.024	-0.073	-0.173	-0.016	-0.44 (active)	0.754 (active)	-0.063		-0.085	0.207	-0.579 (active)	-0.095	0.011	0.093	-0.059		0.226	-0.094
CCCS(=O)(=O)Nc1ccc(F)c(C(=O)c2c[nH]c3ncc(Cl)cc23)c1F	0.031	0.233	-0.05	0.228 (active)	0.037	-0.012	0.091		-0.019	-0.138	0.189	-0.016	0.138	-0.009	0.014		-0.177	-0.048
Cc1cccc(-c2[nH]c(C(C)(C)C)nc2-c2ccc3nccnc3c2)n1	0.021	0.05	-0.064	0.009	0.039	-0.004	-0.03	-0.04	-0.029	-0.176	0.119	-0.095	-0.007	-0.013	0.335	-0.03	-0.133	
O=C1c2ccccc2-c2n[nH]c3cccc1c23	0.001	0.089	0.008	0.045	-0.07	0.03	0.006	-0.161	-0.211	-0.001	-0.032	-0.021	-0.044	-0.054	0.01		-0.009	
CN1CCN(CCOc2cc(OC3CCOCC3)c3c(Nc4c(Cl)ccc5c4OCO5)ncnc3c2)CC1 [saracatinib]	0.014	0.234	-0.076	0.064	0.047	0.005	-0.149	-0.147	-0.072	0.088	0.024	-0.009	-0.045	0.034	0.034	0.188		
c1cn2cc(-c3ccc4cn[nH]c4c3)nc(Nc3ccc(N4CCOCC4)cc3)c2n1 [entospletinib]	0.009	-0.017	0.161	0.006	0.022	0.053		0.137	0.097	-0.034	0.005	0.059	-0.02	0.071	0.027		0.168	-0.058
CNc1nc(-c2ccc3c(N)n[nH]c3c2)cc(N2C[C@@H](C(=O)NC3CCCCC3)CC[C@H]2C)n1	-0.015	0.179	-0.097	0.031	-0.08	-0.011	-0.111	-0.014	-0.136	0.012	0.104	0.017	0.121	0.011	-0.03	0		
CC[C@@H]1C(=O)N(C)c2cnc(Nc3ccc(C(=O)NC4CCN(C)CC4)cc3OC)nc2N1C1CCCC1	-0.055	-0.141	0.1	-0.083	-0.149	0.153		-0.061	-0.008	0.181	-0.163	-0.009	0.031	0.035	0.083		0.246	-0.114
COc1cc2nc(-c3cc(F)ccc3O)nc(N[C@@H]3CNC[C@H]3C(C)(C)O)c2cc1OC	-0.062	-0.148	0.028	-0.163	-0.268 (active)	0.045	0.022		-0.066	0.05	0.013	0.029	-0.086	0.117	-0.012		-0.006	0.018
Cc1ccc(Sc2cncc3sc(C(N)=O)cc23)cc1	-0.033	0.079	-0.019	0.123	0.01	-0.015	0.008		-0.064	-0.115	0.053	0.038	0.014	-0.011	-0.138		-0.109	0.034
c1cc(OCCN2CCCCC2)cc(-c2n[nH]c3ccc(-c4nnc[nH]4)cc23)c1	-0.019	0.105	0.095	0.05	-0.052	-0.017		-0.026	-0.147	-0.104	-0.046	0.068	0.053	-0.076	-0.191		-0.067	-0.005
COc1ccc(Cn2ccc3ccc(C(=O)NO)cc32)cc1	-0.028	0.3	0.006	-0.002	0.069	0.008	0.026	0.094	-0.009	-0.128	0.13	0.137	-0.034	-0.01	-0.022	0.07	-0.05	

— the supplement of paper PMC10849652
